PubChem BioAssay
Several values for one entry are separate records, joined by “and”; a condition that tells them apart may be missing. Equal values may be shown once.

Key:
[1] = tested on: Botulinum neurotoxin type F light chain protease (Clostridium botulinum); experiment: Botulinum neurotoxin type F light chain protease inhibition, multiplex microsphere flow cytometry, validation set (AID 588459); conditions: multiplex microsphere protease substrate cleavage assay, at 10 µM, stronger effect = higher value
[2] = target: Botulinum neurotoxin type A (Clostridium botulinum) (UniProt P0DPI0); experiment: BoNT/A light chain protease inhibitors, biochemical, multiplex microsphere flow cytometry, validation set (AID 588460); conditions: at 10 µM, stronger effect = higher value
[3] = target: Lethal factor (Bacillus anthracis) (UniProt P15917); experiment: Lethal factor protease inhibitors, Bacillus anthracis, multiplex microsphere cleavage assay, validation set (AID 588461); conditions: flow cytometry, at 10 µM, stronger effect = higher value

Measured: inhibition

CC(=O)[C@@H]1[C@@H](C(=O)c2ccc(C)cc2)[C@]2(C(=O)Nc3ccccc32)[C@H]2C=Cc3cc(F)ccc3N12
inactive: [1] 2.2% | [2] 1.6% | [3] -6.9%

COc1cc2c(cc1OC)-c1nnc(C)n1C(C)(C)C2
inactive: [1] 0.7% | [2] 0.2% | [3] -2.5%

CCN(CC)CCNC(=O)c1ccc(NC(C)=O)cc1
inactive: [1] 3.4% and 3.6% | [2] 1.2% and -1.2% | [3] -6.2% and -1.6%

CCn1c(=N)c(C(=O)NC)cc2c(=O)n3cccc(C)c3nc21
inactive: [1] 3.8% | [2] 3.8% | [3] 5.6%

COc1cccc(/C=C/C(=O)c2c(O)cc(C)oc2=O)c1O
inactive: [1] 7% | [2] 1.7% | [3] 5.4%

CCc1cc(=O)oc2cc3occ(-c4ccc(OC)c(F)c4)c3cc12
inactive: [1] 2.2% | [2] -0.9% | [3] -2.7%

O=C(Cc1ccccc1[N+](=O)[O-])NCCCN1CCOCC1
inactive: [1] -1.6% | [2] -0.1% | [3] 6.7%

Cc1ncc(C(=O)O)c(C(=O)O)c1N
inactive: [1] 0.4% | [2] -0.1% | [3] 2.4%

Cc1ccc2[nH]c3c(c2c1)CCNC3=O
inactive: [1] -0.6% | [2] -0.5% | [3] -6.6%

Cc1cc(C)nc(NS(=O)(=O)c2ccc(N)cc2)n1
inactive: [1] 1.3% | [2] 2.1% | [3] 3.4%

CC(C)(C)C(=O)NC(=S)Nc1sc2c(c1C(N)=O)CCC2
inactive: [1] 0.8% | [2] 0.4% | [3] -1.2%

COc1ccccc1/C=C/CN1CCN(Cc2ccc(F)cc2)C(CCO)C1 (configuration not stated)
inactive: [1] 5.5% | [2] -0.2% | [3] -1.4%

COc1ccc(-c2coc3cc(OC(=O)N4CCOCC4)ccc3c2=O)cc1
inactive: [1] 4.3% | [2] -1.4% | [3] -0.4%

COc1ccc(CN(C)CCc2ccccn2)cc1OC
inactive: [1] -2.7% | [2] 0.2% | [3] -7.1%

COCCN(CCOC)Cc1c(C)[nH]c2c(C)c(C)ccc2c1=O
inactive: [1] 3.4% | [2] -0.6% | [3] -0.3%

O=c1c2ccccc2nnn1Cc1cccc2ccccc12
inactive: [1] 0.5% | [2] 0.7% | [3] -9.5%

CCc1cn([C@H]2C[C@H](O)[C@@H](CO)O2)c(=O)[nH]c1=O
inactive: [1] -0.5% | [2] -2.2% | [3] 1.6%

CC(=O)N(CCC(Cc1ccccc1)c1ccc2c(c1)OCO2)Cc1ccc(Cl)cc1 (configuration not stated)
inactive: [1] 3.5% | [2] 0.1% | [3] -1%

O=C(COc1ccc(F)cc1)OCCN1CCOCC1
inactive: [1] 1.8% | [2] -1% | [3] -5.2%

O=C(COc1ccc2c(-c3ccccc3)cc(=O)oc2c1)NCc1cccs1
inactive: [1] -0.2% | [2] -0.1% | [3] -6%

CC(COc1ccccc1)NC(C)C(O)c1ccc(O)cc1 (configuration not stated)
inactive: [1] -1.7% | [2] 0.2% | [3] 0.2%

COc1ccc(/C=N\NC(=O)CCc2c(C)n[nH]c2C)c(OC)c1OC
inactive: [1] -0.8% | [2] 0.3% | [3] 8.6%

O=c1[nH]c(=O)n([C@H]2C[C@H](O)[C@@H](CO)O2)cc1F
inactive: [1] 1.7% | [2] 1.3% | [3] 1.1%

O=C(C1CCCCC1)N1CC(=O)N2CCc3ccccc3C2C1 (configuration not stated)
inactive: [1] -2.5% | [2] -1.1% | [3] 3.9%

NS(=O)(=O)c1ccc(CCNC(=O)C2CCCN2C(=O)OCc2ccccc2)cc1 (configuration not stated)
inactive: [1] 3.9% | [2] -0.7% | [3] 1.2%

COc1ccc2c(c1)c(=O)oc1cc3occ(C(C)(C)C)c3cc12
inactive: [1] 1.2% | [2] 1.4% | [3] 6.9%

CNS(=O)(=O)c1ccc(C)cc1
inactive: [1] -3.1% | [2] -0.5% | [3] -3.3%

C=CCC1(O)C(=O)N2C(=C1C(=O)N1CCOCC1)c1ccccc1CC2(C)C (configuration not stated)
inactive: [1] -1.7% | [2] -0.2% | [3] 5.7%

CCCCCCCCCC(=O)OCC(O)CO (configuration not stated)
inactive: [1] -3.5% | [2] -2% | [3] -4.5%
